GIRK2 activator: activators of NPY4-receptor-primed GIRK2 channels, summary, cell-based, HEK293, thallium flux | G protein-activated inward rectifier potassium channel 2 (Homo sapiens), P48051 | HEK293 GIRK2/NPY4 cells, thallium flux fluorescence | activation (% efficacy), % for hits at 37.5 µM | 34,000 tested, under 10 active | AID 1259324, 2017;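 active = primary screen hit, no activity in plain HEK293 cells, and in GIRK2-only cells above 5% efficacy rising with concentration; inactive = the rest, including fluorescent compounds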;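 note: efficacy is normalized control-subtracted fluorescence 15 s after thallium addition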
AMPAR-TARP mod: modulators of GluA2-stargazin AMPA receptor complexes, primary screen, cell-based, membrane potential dye. Voltage-dependent calcium channel gamma-2 subunit (Mus musculus) + Glutamate receptor 2 …. HEK293 GluA2+stargazin, membrane potential dye (FDSS), glutamate EC50; hits were called plate by plate, in both directions. calls only at 30 µM. 3.5% of 40,000 active. AID 1259245, 2017;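 active = any of four per-well response measures lying three or more SD from its plate-wide compound average, in either direction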
* = called active by the depositor; i = inactive; nt = no result shown; + = active, no number. Many of the other results were omitted from the sample, so hits are more common in it than they were.

SMILES | GIRK2 activator | AMPAR-TARP mod
Cc1cc(C)cc(OCC(O)Cn2c(C3CC(=O)N(Cc4ccccc4)C3)nc3ccccc32)c1 (configuration not stated) | i | i
O=C(O)c1ccc(/C=C/C(=O)c2ccco2)cc1 | nt | +
COc1ccc2cc(-c3csc(NC(=O)CN4C(=O)c5ccccc5C4=O)n3)oc2c1 | i | i
CCn1nc(C)cc1C(=O)Nc1nc(-c2ccc(C(C)C)cc2)cs1 | i | i
COc1ccccc1CCNC(=O)CC1CCCCN1S(=O)(=O)c1ccccc1 (configuration not stated) | nt | i
CC(c1ccccc1)n1c(C2CC(=O)N(Cc3ccccc3)C2)nc2ccccc21 (configuration not stated) | nt | +
COc1cccc(-n2c(C)cn3c4c(=O)n(CCc5ccccc5)c(=O)n(C)c4nc23)c1 | nt | i
O=S(=O)(Oc1c(Cl)cc(Cl)c2cccnc12)N1CCCCC1 | nt | +
NC(=O)C1CCN(C(=O)Cc2cc(-c3ccc(F)cc3)on2)CC1 | i | i
COCc1c(C(=O)Nc2cc(OC)ccc2Cl)nnn1-c1ccc(C)cc1 | i | i
O=C(NCC1CCN(C(=O)c2cc3ccccc3o2)CC1)c1ccc(Cl)s1 | i | +
Cc1ccc2nc(N(CCN3CCOCC3)C(=O)c3ccc([N+](=O)[O-])o3)sc2c1 | nt | +
O=C(CCCS(=O)(=O)c1ccccc1)Nc1nc(-c2ccc(Cl)cc2Cl)cs1 | i | i
CSc1nc2ccc(NC(=O)CS(=O)(=O)Cc3ccccc3)cc2s1 | i | i
CCOC(=O)N1CCC(NC(=O)C(=O)NC(C)(C)C)CC1 | i | i
Cc1ccc(-n2ccnc2N2CCN(C(=O)c3ccc(C)c(C)c3)CC2)cc1 | i | +
C#CCSc1ccnc2c1c(=O)n(C)c(=O)n2C | nt | i
Cc1cc(C)n(CC(=O)Nc2ccc3c(c2)OCCO3)c(=O)c1-c1nc(-c2ccc(Cl)cc2)no1 | i | i
CCOc1ccc(/C(O)=C2\C(=O)C(=O)N(CCCN(CC)CC)C2c2ccccn2)cc1 (configuration not stated) | nt | i
COc1ccc(S(=O)(=O)NCCC(=O)N2CCCCC2)cc1N(C)S(C)(=O)=O | nt | i
COc1ccc(S(=O)(=O)c2c(C)cc(C)n(CC(=O)Nc3ccccc3Cl)c2=O)cc1 | i | i
COc1coc(C(=O)Nc2nc3ccc([N+](=O)[O-])cc3s2)cc1=O | i | +
CCCOc1ccc(S(=O)(=O)NCC2CCN(C3CCCC3)CC2)cc1 | i | +
CCOC(=O)CNC(=O)CSc1ccnc2c1c(=O)n(C)c(=O)n2C | i | i
O=C(Cc1ccc(F)cc1)N1CCC(c2ccsc2)CC1 | i | i
SMILES | GIRK2 activator | AMPAR-TARP mod
Cc1cc(C(=O)NCC(c2ccco2)N2CCOCC2)no1 (configuration not stated) | i | i
COc1ccc(C(=O)Nc2ccc3c(c2)CCC(=O)N3)cc1OC | nt | i
COc1cc(NC(=O)c2cccc3ccccc23)ccc1N1CCCCC1=O | i | i
Cc1ccc(C)c(Cn2c(C3CC(=O)N(c4ccccc4)C3)nc3ccccc32)c1 (configuration not stated) | nt | +
COc1ccc(S(=O)(=O)CCCC(=O)Nc2nc3cc4c(cc3s2)OCO4)cc1 | nt | i
CCOC(=O)C1CCN(C(=O)Cc2nnc(-c3ccc(OC)cc3)o2)CC1 | i | nt
C=CCOCC(O)CN1CCN(c2cccc(C(F)(F)F)c2)CC1 (configuration not stated) | i | i
COc1ccc(NS(=O)(=O)c2ccc(C)cc2C)cc1N1CCCC1=O | i | i
O=C(CCc1ccccc1)NCCC(O)c1ccccc1 (configuration not stated) | i | +
COC(=O)c1sccc1S(=O)(=O)N(CC(=O)Nc1ccc(OC)cc1)c1ccc(Cl)cc1 | i | +
CCCC(=O)NCCn1nc(-c2ccccn2)n(C)c1=O | i | i
CCOC(=O)N1CCc2nc(NC(C)=O)sc2C1 | i | i
Cn1c(=O)c2c(NCCc3ccc(S(N)(=O)=O)cc3)ccnc2n(C)c1=O | i | +
COc1cccc(C(=O)Nc2ccc3c(c2)CCC(=O)N3C)c1 | nt | i
COc1ccc(-c2ccc(N3CCC(C(=O)NCCc4c[nH]c5ccccc45)CC3)nn2)cc1 | i | +
CCOC(=O)NCC1CC(=O)N(c2ccc(F)cc2)C1 (configuration not stated) | i | i
O=C(CCCn1nc(-c2cccs2)ccc1=O)Nc1cccc(F)c1 | i | nt
CSc1ccccc1CN1CCC(CNC(=O)c2ccccn2)CC1 | i | +
Cc1cc(C)c(-c2ccc(SCC(=O)NCc3ccc4c(c3)OCO4)nn2)cc1C | i | +
O=C(NCC1(O)CCOCC1)C(=O)Nc1ccc2c(c1)OCCO2 | i | i
O=C(COc1cccc(C(F)(F)F)c1)NCCn1nc(-c2cccnc2)ccc1=O | i | nt
O=C(CCn1nc(-c2ccc(Cl)cc2)c2ccccc2c1=O)NC1CCCCC1 | nt | +
COc1nn(C)cc1C(=O)N1CCC(c2nnc(-c3ccco3)s2)CC1 | i | i
COc1ccc(S(=O)(=O)NCC(C)(O)C2CC2)cc1C (configuration not stated) | i | i
COc1ccc(CCS(=O)(=O)Nc2ccc3c(c2)N(C(=O)c2ccco2)CC3)cc1 | i | i
SMILES | GIRK2 activator | AMPAR-TARP mod
COC(=O)c1c(NC(=O)c2ccn(C)n2)sc2c1CCN(Cc1ccccc1)C2 | i | +
O=C1/C(=C/c2cccs2)Oc2cc(O)ccc21 | nt | +
CC(=O)Nc1cccc(NC(=O)C(=O)NCCCN(C)C)c1 | nt | +
Cc1[nH]n2c(=O)c(CCO)c(C(=O)O)nc2c1-c1ccc(Cl)cc1 | i | i
CCOc1ccc(OCCNC(=O)c2cc3cccc(OCC)c3oc2=O)cc1 | i | i
CC(=O)c1ccc(C(=O)Nc2nnc(-c3cc(C)n(C)n3)o2)cc1 | i | +
Cc1cc(C)c2c(n1)nn1c(NCCc3ccccc3)cc(C)nc21 | i | i
O=C(NCCCn1nc(-c2ccccc2)ccc1=O)c1ccc(=O)[nH]n1 | i | i
Cc1cc(C)c(S(=O)(=O)N(C)c2ccc(Cl)cc2)cc1N(C)S(=O)(=O)c1ccccc1 | nt | +
CSc1cccc(NC(=O)c2n[nH]c3ccccc23)c1 | i | i
COc1ccccc1-c1ccc(N2CCC(C(=O)N3CCN(c4ccccc4OC)CC3)CC2)nn1 | i | i
CCOCCSc1ccnc2c1c(=O)n(C)c(=O)n2C | nt | +
Cc1cc(C)cc(NC(=O)N2CCC3(CC2)NC(=O)N(Cc2ccc(Cl)cc2)C3=O)c1 | i | i
Cn1nc(-c2cccc(NC(=O)c3cccnc3)c2)ccc1=O | i | +
Cc1nc(COc2ccc3c(c2)CCC3=O)cs1 | i | nt
CC(C)CCn1c(C2CC(=O)N(Cc3ccc(F)cc3)C2)nc2ccccc21 (configuration not stated) | nt | i
COc1ccc(-c2cc(CC(=O)NCCN3CCOCC3)no2)cc1 | i | nt
CSc1ccccc1NC(=O)Cn1c(-c2cnccn2)nc2ccccc21 | i | +
Cc1ccc(C(C)C)c(OCCCn2c(CCCO)nc3ccccc32)c1 | i | i
